Structures are written as SMILES. Several values for one entry are separate records, joined by “and”; a condition that tells them apart may be missing. Equal values may be shown once. About 6,200 (1.8%) of roughly 340,000 compounds were called active. About 10% were inconclusive and are not listed. Calls follow the shape of the dose curve; as a rule, active = well fitted activation curve with a large enough effect; inconclusive = small, poorly fitted or top-dose-only effect; inactive = no such curve, though single readings can be large or run the other way. The sample as a whole holds a higher share of actives than the screen did. Some structures have more than one record in an assay (separate samples or runs), and their calls can disagree.
Potency is read from the fitted curve at half-maximal effect.

A short description of the experiment: A quantitative high throughput screen for small molecules that induce DNA re-replication in SW480 colon adenocarcinoma cells. Also: nearly all actives have a fitted effect of over 55% in size. As to re-replication activation: % of control where 0% means no effect. The note with it: Hoechst DNA content imaging, 48 h; series mostly up to 46.1 µM; re-replication activation: at the top concentration. From the text: H Molecular Libraries Probe Production Network [MLPCN] NIH Chemical Genomics Center [NCGC] MLPCN Grant: Fast Track K99 CA136555 Assay Provider: Melvin DePamphilis, NICHD, NIH Assay Overview Eukaryotic cells normally restrict genome duplication to once per cell division. When this process is aberrant, DNA re-replication occurs when cells reinitiate DNA replication before the first round of replication is complete. DNA re-replication induces the DNA damage response, arrests cell proliferation, and triggers apoptosis. The cell cycle components cyclin A, Cdt-1, Cdc6 and geminin are critical regulators of this process and their misregulation results in DNA re-replication in normal and cancer cells. To identify compounds that induce re-replication in normal cells, an image-based assay was used to measure DNA content of nuclei, as detected by the fluorescent DNA binding dye, Hoechst. Cell nuclei were imaged by a fluorescence scanning plate imager and compounds that induce DNA re-replication were identified by the increase of nuclei with elevated fluorescence intensity
For screening, 250 cells in 5 uL/well were dispensed into black clear 1536-well plates (Aurora) using a solenoid-based dispenser. Following transfer of 23 nL compound or DMSO vehicle by a pin tool, the plates were incubated 48 hr at 37 C and 5% CO2. After addition of 1 uL/well Hoescht stain, the plates were incubated 40 min at 37 C, 5% CO2 and total intensity of fluorescent objects (nuclei) were enumerated by an Acumen Explorer Ex3 (TTP LabTech) fluorescence scanning plate imager (405 nm excitation, 500-530 nm emission). Keywords: NIH Roadmap, MLPCN, MLI, MLSMR, qHTS, NCGC, DNA replication, cancer
On to `Oc1c(Cl)cc(Cl)c(Cl)c1Cc1c(O)c(Cl)cc(Cl)c1Cl`, for which the Potency entry is “inactive and 16.4 µM (active)”.

`CC(=O)c1ccc2c(c1)c1ccccc1n2CC(C)C`: the “re-replication activation” value is -4.69% (inactive).

Turning to `O=C(NNC(=O)c1ccc(Cl)nc1)c1ccc(Br)cc1`, the “re-replication activation” value is -27.2% (inactive).

With `Cc1ccc(NC(=O)c2cc3ccccc3o2)cc1`, the “re-replication activation” value was 5.51% (inactive).

On to `CC[C@]1(c2ccccc2OC)C(=O)N(C(=O)OC)N1C(=O)OC`, for which the Potency is 23.1 µM (active).

Regarding `COc1cccc(NC(=O)c2ccc(Cn3cc([N+](=O)[O-])cn3)o2)c1`, the “re-replication activation” value is 0.872% (inactive).

For the compound `CN(C)c1nc(NN)nc(Nc2ccc(F)cc2)n1`, the “re-replication activation” value is 8.77% (inactive).

For `CCCc1cc(=O)[nH]c(SCC(=O)Nc2ccc(C(=O)Nc3ccccc3OC)cc2)n1`, the “re-replication activation” value is 3.29% (inactive).

As to `CC1CCCCC12NC(=O)N(CC(=O)N1CCN(c3ccccc3)CC1)C2=O` (configuration not stated), the “re-replication activation” value is -15% (inactive).

In the case of `N#C/C(=C(/O)COC(=O)COc1ccc(Cl)cc1)c1nc2ccccc2[nH]1`, the Potency is 29.1 µM (active).

Consider `CCNC(=O)c1ccc(OCC(=O)Nc2ccc(F)cc2)c(OC)c1`, for which the “re-replication activation” value was -4.04% (inactive).

As for `Cc1nc2ccccc2nc1N/N=C/c1ccc(O)cc1O`, the Potency is 1.64 µM (active).

Turning to `CC(C)(C)OC(=O)C[C@@H]1C/C=C\C[C@@H](CC(=O)N[C@@H](CO)Cc2ccccc2)C(=O)N2CCC[C@H]2COC1=O`, the “re-replication activation” value is -11.3% (inactive).

On to `COc1ccccc1NC(=O)N(O)C1(C#N)CCCCC1`, for which the “re-replication activation” value is -4.71% (inactive).

Turning to `O=C(CN1C(=O)NC2(CCCC2)C1=O)Nc1cc(C(F)(F)F)ccc1N1CCOCC1`, the “re-replication activation” value is -2.75% (inactive).

Turning to `COC(=O)Cc1c(-c2[nH]c3ccccc3c2CC(=O)OC)[nH]c2ccccc12`, the “re-replication activation” value is 2.42% (inactive).

For `CC[C@]1(C(=O)OC)[C@H]2C(=O)N(Cc3ccccc3)C(=O)[C@H]2[C@H]2CN=C(SCc3ccc(C#N)cc3)N21`, the re-replication activation was -4.58% [at 9.22 µM] (inactive).

Consider `Cc1ccc(-n2c(O)c(C=Nc3ccc(S(=O)(=O)Nc4ncccn4)cc3)c3ccccc3c2=O)cc1C`, for which the “re-replication activation” value is -2.11% (inactive).

As to `CCCCN(C(=O)c1cccc(N2C(=O)c3ccccc3C2=O)c1)c1c(N)n(CCCC)c(=O)[nH]c1=O`, the “re-replication activation” value is -14.2% (inactive).

`CC/C(=C(/c1ccccc1)c1ccc(OCC[N+](C)(C)C)cc1)c1ccccc1`: the “re-replication activation” value is -5.78% (inactive).

Consider `O=C(NN=CC=Cc1ccccc1)C(O)C(O)C(=O)NN=CC=Cc1ccccc1` (configuration not stated), for which the “re-replication activation” value was 1.81% (inactive).

For the compound `Cc1cc(C)nc(S/C=C/C(=O)c2ccccc2)n1`, the Potency is 4.61 µM (active).

Take `CCCN(C(=O)CSc1nnc(N)s1)c1c(N)n(Cc2ccccc2)c(=O)[nH]c1=O`: the “re-replication activation” value is 26.3% (inactive).

Regarding `CC(=O)OCC(=O)C1(O)CCC2C3CC(C)C4=CC(=O)CCC4(C)C3C(O)CC21C` (configuration not stated), the “re-replication activation” value was -2.38% (inactive).

As for `NN=C(NN=Cc1ccccc1)c1ccccc1`, the “re-replication activation” value was -1.92% (inactive).

Turning to `Cc1ccc(S(=O)(=O)NC2CCCCCC2)cc1`, the “re-replication activation” value is 1.2% (inactive).

As for `CC(C)N(C(=O)[C@H]1C[C@H](CC(=O)NC(C)(C)C)C(=O)N2CCc3c([nH]c4ccc(Cl)cc34)[C@]12C)C(C)C`, the “re-replication activation” value is -11.9% (inactive).

Regarding `Oc1ccc(/C=N/NC2=NCCCCC2)c(O)c1`, the “re-replication activation” value is -5.14% (inactive).

Regarding `Cc1cc(C#N)c(SCC(N)=O)nc1-c1ccc(F)cc1`, the “re-replication activation” value was -0.723% (inactive).

Consider `CCCCN1CC(COc2ccccc2)Oc2cccc(F)c2S1(=O)=O` (configuration not stated), for which the “re-replication activation” value was -0.739% (inactive).

`COc1cc2c(-c3ccc4c(c3)OCO4)c(-c3ccsc3)oc(=O)c2cc1OC`: the re-replication activation was -0.829% [at 9.22 µM] (inactive).

`CCCCCOc1ccc(CSC2=NCCN2)cc1[N+](=O)[O-]`: the Potency was 5.8 µM (active).

For the compound `Cc1ccc(N2CCN(C3=NC(=O)/C(=C\c4cccs4)S3)CC2)cc1`, the “re-replication activation” value is -6.21% (inactive).

`O=C(c1[nH]ncc1-c1ccc(Cl)cc1)C1CO1` (configuration not stated): the Potency was 16.4 µM (active).

Turning to `CN(C)c1ccc(C2N(C)C(=O)c3ccccc3N2C)cc1` (configuration not stated), the “re-replication activation” value is -1.45% (inactive).

As to `COc1cccc(/C=N/NC(=O)CNC(=O)c2ccc(S(=O)(=O)N3CCOCC3)cc2)c1OC`, the “re-replication activation” value is -15% (inactive).

On to `O=C(COC(=O)C1CCCO1)Nc1nc(-c2ccc(F)cc2)cs1` (configuration not stated), for which the “re-replication activation” value was 4.83% (inactive).

With `C=CC[C@@H](CC(=O)N[C@@H](CO)Cc1ccccc1)C(=O)NCCOC(=O)[C@@H](CC=C)CC(=O)OC(C)(C)C`, the “re-replication activation” value is -9.33% (inactive).

Consider `O=C(NNC(=O)C1CCCC1)c1ccc(F)cc1`, for which the “re-replication activation” value was -10.5% (inactive).

On to `CC1CN(Cc2ccco2)C(=S)N(c2ccccc2)C1=O` (configuration not stated), for which the “re-replication activation” value is -2.33% (inactive).

For the compound `CC(NC(=O)C(=O)N/N=C/c1ccc(Cl)cc1)c1ccccc1` (configuration not stated), the “re-replication activation” value was 3.87% (inactive).

With `Cc1nn(Cc2ccc(C(=O)N3N=C(C(F)F)CC3(O)C(F)F)cc2)c(C)c1[N+](=O)[O-]` (configuration not stated), the “re-replication activation” value is -0.343% (inactive).

With `CCC(=O)Nc1ccc(C(=O)N2CCN(C(=O)c3ccco3)CC2)cc1`, the “re-replication activation” value was -18.2% (inactive).

Regarding `Cc1cc(Nc2ccc(Cl)cc2)nc(N2CCOCC2)n1`, the “re-replication activation” value was -110% (inactive).

Take `COc1ccc(CNCCCn2cnc3c(OCc4ccccc4)ncnc32)cc1`: the “re-replication activation” value was -0.249% (inactive).

For the compound `Cc1nnc(N/N=C/C2CC=CCC2)[nH]c1=O` (configuration not stated), the “re-replication activation” value is -14% (inactive).

`CCN1CCC2(CC1)N=C(c1ccc(F)cc1)C(=S)N2C(=O)c1ccc(C)cc1`: the Potency is 20.6 µM (active).

Consider `CC(C)(C)OC(=O)CNC(=O)c1[nH]cnc1C(=O)N[C@@H](CCCCN)C(=O)OC(C)(C)C`, for which the “re-replication activation” value was -0.556% (inactive).

For `COc1ccc(CNc2nc(NCc3ccc(OC)cc3)c3ncn(C4CCCC4)c3n2)cc1`, the Potency was 4.61 µM (active).

With `O=C1C=CN2CCCC2CC1` (configuration not stated), the “re-replication activation” value is -4.38% (inactive).

Turning to `COc1ccc(Nc2oc(-c3ccccc3Cl)nc2C#N)cc1`, the Potency is 10.3 µM (active).

`COCCN(C(=O)C(C)N1C(=O)c2ccccc2C1=O)c1c(N)n(CC(C)C)c(=O)[nH]c1=O` (configuration not stated): the “re-replication activation” value is -2.99% (inactive).

`CCc1ccc(OCC(=O)NCC(c2ccc(Cl)cc2)N2CCCCC2)cc1` (configuration not stated): the Potency was 9.2 µM (active).

Turning to `COc1ccccc1C1C2=C(COC2=O)Nc2cc3c(cc21)OCO3` (configuration not stated), the “re-replication activation” value was -28% (inactive).

For `O=C1CN(C(=O)COC(=O)/C=C/c2ccc(F)cc2)c2ccccc2N1`, the “re-replication activation” value is -5.6% (inactive).

For `COc1cc(/C=C2/SC(=S)N(Cc3ccccc3)C2=O)cc(OC)c1O`, the “re-replication activation” value is -77.2% (inactive).

For the compound `CCC(=O)NC(=S)Nc1ccc(NC(=O)c2ccco2)c(Cl)c1`, the “re-replication activation” value is 2.73% (inactive).

With `Cc1ccc(S(=O)(=O)N(C)C2(C)CCS(=O)(=O)C2)cc1` (configuration not stated), the “re-replication activation” value was -6.3% (inactive).

`O=S(=O)(NCC1CN(S(=O)(=O)c2ccc3c(c2)OCCO3)C1)c1c(F)cccc1F`: the “re-replication activation” value is -0.716% (inactive).

For `CCc1nc(SCC(=O)NNC(=O)c2ccc(C)cc2)c2ccccc2n1`, the “re-replication activation” value is -6.34% (inactive).

As for `CCCNC(=O)c1onc(CSc2ccc(F)cc2)c1C(=O)NC(C)C`, the “re-replication activation” value is -5.91% (inactive).

In the case of `CC(=O)/C(=N\Nc1ccc(Cl)cc1Cl)Sc1cccc2cccnc12`, the Potency was 6.51 µM (active).

Values taken from PubChem BioAssay AID624297 (National Center for Advancing Translational Sciences (NCATS), 2012).
